Tau fluor counter: counter-screen for tau fibril formation inhibitors; tau K18 P301L Alexa594 fluorescence, heparin fibrillization; Potency, µM (highest dose often 57.7 µM); 280,000 tested, 0.93% active; note: nearly all actives have a fitted effect of over 55% in size
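Human K18 P301L tau (15 uM unlabeled plus 0.24 uM Alexa 594-labeled, final) in 100 mM sodium acetate pH 7 was mixed with compound and 20 uM heparin and incubated 6 hr at 37 C.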
Tau FP inhib: blocks human tau fibril formation measured by polarization; 280,000 tested, 0.39% active; AID 1468; K18 P301L tau heparin fibrillization, Alexa594 FP, 6 h; Potency, µM (highest dose often 57.7 µM), usual class: inhibitors; note: nearly all actives have a fitted effect of over 55% in size
Target sequence (P10636 561-689 P618L limits assumed): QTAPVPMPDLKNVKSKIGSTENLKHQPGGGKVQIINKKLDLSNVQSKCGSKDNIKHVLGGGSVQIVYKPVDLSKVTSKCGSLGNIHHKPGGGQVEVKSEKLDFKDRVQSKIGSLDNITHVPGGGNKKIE
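K18 P301L tau (15 uM unlabeled/0.24 uM Alexa 594-labeled, final) + compound + heparin 20 uM final; 100 mM NaOAc pH 7; 6 hr 37 C; ThT 30 uM final added, 1 hr RT; FP ex 555/em 632 nm.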
HTT ATP protect: protects HTT-Q103 PC12 cells, measured by ATP. AID 1471. Potency, µM (series often up to 56.4 µM), hits mostly activators. PC12 HTT-Q103 induced, cytoprotection, ATP luminescence, 40 h. 230,000 tested, 0.14% active; note: nearly all actives have a fitted effect of over 45% in size
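PC12 cells with ecdysone-inducible HTT exon 1 Q103-GFP, induced with 100 nM tebufenozide and co-treated with library compounds in a dose series (1536-well, 1500 cells/well). Cytoprotection read as ATP content by ATPlite luminescence.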
HttQ103 aggreg: mutant huntingtin aggregation inhibition. PC12 HttQ103-GFP aggregates, Acumen cytometry, 40 h. Potency, µM (highest dose often 46.1 µM), usual class: inhibitors. 220,000 tested, 1.1% active. AID 1688; note: nearly all actives have a fitted effect of over 60% in size
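Quantitative HTS on tebufenozide-induced (100 nM) PC12 cells stably expressing polyQ103 Huntingtin exon 1–GFP. Reduction of bright GFP aggregates, detected by laser scanning cytometry after lysis, identified actives across the titration.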
Tau ThT inhib: tau fibrillization inhibition (ThT binding) | recombinant tau K18 P301L, heparin-induced fibrillization, ThT fluorescence | Potency, µM (series often up to 57.4 µM), hits mostly inhibitors | 270,000 tested, 2.1% active | AID 1460; note: nearly all actives have a fitted effect of over 55% in size
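ThT emission at 510 nm, taken 1 hr after adding 30 uM dye, quantifies aggregates formed when 20 uM heparin acts on human tau K18 P301L for 6 hr at 37 C.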
Each line names hits and unclear results; the compound was inactive in the other large screens; [ ] = remark or other dose. Sampled rows, rich in hits. Any-hit rate of the full collection: about 3.7%. Calls come from the whole dose curve; as a rule, active = well fitted curve in the direction sought with a large enough effect; inconclusive = small, poorly fitted or top-dose-only effect, or another doubt; inactive = no such curve, though single readings can be large; an effect the other way counts as inactive or inconclusive.

O=C(c1ccco1)N1CCN(C(=O)c2cnn3c2NC(c2cccs2)CC3C(F)(F)F)CC1 (stereo not given)	none
Cc1cccc(C)c1NC1=NC2(CCCCC2)N=C(N)N1	HTT ATP protect 0.631µM (no result: HttQ103 aggreg)
CC(=O)C1=C(C)NC(SCC(=O)c2ccccc2)=C(C#N)C1c1ccco1 (stereo not given)	Tau fluor counter inconclusive, Tau ThT inhib 22µM
COc1ccc(CCNC(=O)c2nc(SCc3ccc(F)cc3)ncc2Cl)cc1OC	none (no result: HTT ATP protect, HttQ103 aggreg)
CCOc1cccc(C(=O)N(Cc2ccc(C(C)C)cc2)C2CCS(=O)(=O)C2)c1 (stereo not given)	none (no result: HTT ATP protect, HttQ103 aggreg)
COc1ccc2c(c1)C(=O)[C@@H](OC(=O)NCc1ccco1)[C@H](c1ccc(OC)c(Br)c1)O2	none (no result: HttQ103 aggreg)
O=C(O)c1cccc(NC(=S)NC(NC(=O)c2cccc([N+](=O)[O-])c2)C(Cl)(Cl)Cl)c1 (stereo not given)	none (no result: Tau ThT inhib)
Cc1ccc(CNC(=O)c2nn(C)c(C)c2[N+](=O)[O-])cc1	none (no result: HTT ATP protect)
Nc1nc(N)c(S(=O)(=O)c2ccccc2)c(Nc2ccc(Br)cc2)n1	Tau fluor counter inconclusive, Tau FP inhib 32µM (no result: HTT ATP protect, HttQ103 aggreg)
COc1ccc(OC)c(/C=N/NC(=O)c2cc3c(OC)cccc3[nH]2)c1	Tau fluor counter inconclusive (no result: Tau ThT inhib)
Cc1ccc(S(=O)(=O)N2CCC(C(=O)Nc3ccc(C)c(Cl)c3)CC2)cc1	Tau fluor counter inconclusive, Tau FP inhib inconclusive (no result: HTT ATP protect, HttQ103 aggreg)
O=C(O)CN(CC(=O)O)Cc1cc2c(-c3ccccc3C(=O)O)c3cc(CN(CC(=O)O)CC(=O)O)c(=O)cc-3oc2cc1O	Tau FP inhib 22.4µM, HttQ103 aggreg 0.178µM, Tau ThT inhib inconclusive (no result: HTT ATP protect)
Cc1c(CCC(=O)O)c(=O)n2c([nH]c3ccccc32)c1C#N	none
O=C(NC(NC(=S)Nc1ccccc1)C(Cl)(Cl)Cl)c1cccc(Cl)c1 (stereo not given)	Tau fluor counter inconclusive, Tau FP inhib inconclusive, HttQ103 aggreg 11µM
O=c1cc(-c2ccccc2)c2cc(Cl)c3c(c2o1)CN(Cc1ccccc1)CO3	none (no result: HTT ATP protect, HttQ103 aggreg)
O=C(NCC(c1cccnc1)N1CCN(Cc2ccccc2)CC1)C(=O)Nc1ccc(Cl)cc1 (stereo not given)	none (no result: HTT ATP protect, HttQ103 aggreg)
Cc1ccc(NC(=O)C(Cc2ccccc2)n2cccc2)cc1C (stereo not given)	Tau fluor counter inconclusive (no result: HTT ATP protect, HttQ103 aggreg)
COc1cc(/C=N\Nc2ccc([N+](=O)[O-])cc2)ccc1OCC(=O)Nc1ccc(C)c(C)c1	Tau fluor counter 7.08µM[quencher], Tau ThT inhib 1.58µM
COc1ccc(C)cc1N(C)C(=O)c1sc2nc3n(c(=O)c2c1C)CCCCC3	none (no result: HTT ATP protect, HttQ103 aggreg)
O=C(Nc1ccc(Cl)cc1)N1CCC(c2nc(-c3ccccc3Cl)no2)CC1	Tau fluor counter inconclusive, Tau FP inhib inconclusive, HttQ103 aggreg 11.2µM
O=C(c1ccc(S(=O)(=O)Cc2cc(F)ccc2F)c([N+](=O)[O-])c1)N1CCCC1	Tau fluor counter inconclusive, HttQ103 aggreg 16µM, Tau ThT inhib inconclusive
CCn1ncc(/C=C2/SC(=S)NC2=O)c1C	none (no result: HTT ATP protect)
O=C(O)/C=C\C=C/c1ccc2c(c1)OCO2	none (no result: Tau fluor counter, Tau FP inhib, HttQ103 aggreg, Tau ThT inhib)
COc1cc(C=C2C(=O)c3ccccc3C2=O)cc(OC)c1	Tau fluor counter inconclusive (no result: Tau ThT inhib)
Cc1ccccc1NC(=O)CSC(N)=O	Tau FP inhib inconclusive, Tau ThT inhib 25µM
NC(=O)SCC(=O)Nc1ccccc1C(=O)O	Tau FP inhib inconclusive, Tau ThT inhib 22µM
O=c1[nH]c2ccccc2c(O)c1O	Tau FP inhib 7.1µM, HTT ATP protect inconclusive, Tau ThT inhib 3.2µM
CC(C)n1c(NCCc2ccccc2)nc2c1c(=O)n(C)c(=O)n2C	HttQ103 aggreg 11.2µM
O=C1NC(c2ccc(Cl)c([N+](=O)[O-])c2)Nc2ccccc21 (stereo not given)	none
COc1cccc(C(=O)Oc2c(CN3CCOCC3)cc(Cl)c3cccnc23)c1	HttQ103 aggreg 11µM
Cc1cc([N+](=O)[O-])cc(/C=N\NC(=O)C2COc3ccccc3O2)c1O (stereo not given)	Tau fluor counter inconclusive, Tau ThT inhib 13µM
O=C1CN(C(=O)c2ccc(Cl)cc2Cl)C(c2ccc(F)cc2)c2cc(F)ccc2N1 (stereo not given)	none (no result: HTT ATP protect, HttQ103 aggreg)
CCCc1nc2ccccc2c(=O)n1/N=C/c1c(C)[nH]n(-c2ccc(C)cc2)c1=O	HttQ103 aggreg 18µM
O=[N+]([O-])c1ccc2c(N=Nc3ccc4ccccc4c3O)c(O)cc(S(=O)(=O)O)c2c1	none (no result: Tau fluor counter, Tau FP inhib, HttQ103 aggreg, Tau ThT inhib)
COc1ccc(C(=O)NCc2ccc3c(c2)CCN3C(=O)c2ccc(C)cc2)cc1	none (no result: HTT ATP protect, HttQ103 aggreg)
